Experimental data as given in PubChem BioAssay (EPA / NIEHS).
Inconclusive results are not listed. Active and inactive are the calls of the source. The calls were made as follows: active = hit-call score of the fitted dose curve at least 0.9, where 1 is the maximum; inconclusive = response in the unintended direction; inactive = score below 0.9.

The compounds below were run against Nuclear receptor subfamily 1 group I member 2 (Homo sapiens) (UniProt O75469) (assay: NVS_NR_hPXR: NovaScreen (NVS) Nuclear Receptor Binding Assay for human Pregnane X Receptor (PXR) (AID 2283365);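 also: a drop in FRET signal versus DMSO baseline means the compound binds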).
Nuclear receptor subfamily 1 group I member 2 (Homo sapiens), sequence (O75469 whole entry, looked up): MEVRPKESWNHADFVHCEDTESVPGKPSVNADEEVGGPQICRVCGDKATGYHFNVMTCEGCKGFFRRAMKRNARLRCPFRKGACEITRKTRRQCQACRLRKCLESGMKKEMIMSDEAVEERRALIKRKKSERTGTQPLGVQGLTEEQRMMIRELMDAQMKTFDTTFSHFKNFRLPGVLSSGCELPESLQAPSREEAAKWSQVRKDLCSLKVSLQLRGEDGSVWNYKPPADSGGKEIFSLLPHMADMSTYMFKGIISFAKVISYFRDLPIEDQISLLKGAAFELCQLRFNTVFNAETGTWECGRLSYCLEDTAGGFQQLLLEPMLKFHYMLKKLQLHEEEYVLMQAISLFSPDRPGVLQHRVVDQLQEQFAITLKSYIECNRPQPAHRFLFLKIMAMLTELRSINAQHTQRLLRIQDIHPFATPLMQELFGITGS
Protocol: NVS_NR_hPXR is a biochemical, single-readout assay that uses extracted gene-proteins in a cell-free assay. Measurements were taken 2 hours after chemical dosing in a 384-well plate.NVS_NR_hPXR is one of one assay component(s) measured or calculated from the NVS_NR_hPXR assay. It is designed to make measurements of fluorescent resonance energy transfer, a form of binding reporter, as detected with fluorescent resonance energy transfer signals by Time-Resolved Fluorescence Resonance Energy Transfer (TR-FRET) technology.Data from the assay component NVS_NR_hPXR was analyzed into 1 assay endpoint. This assay endpoint, NVS_NR_hPXR, was analyzed in the positive analysis fitting direction relative to DMSO as the negative control and baseline of activity. Using a type of binding reporter, loss-of-signal activity can be used to understand changes in the binding as they relate to the gene NR1I2. Furthermore, this assay endpoint can be referred to as a primary readout, because the performed assay has only produced 1 assay endpoint. To generalize the intended target to other relatable targets, this assay endpoint is annotated to the nuclear receptor intended target family, where the subfamily is non-steroidal.
Binding assays used specific radioligands (tritiated, iodinated) with non-radioactive competitive displacement ligands in agonist or antagonist protocols (as indicated) and various reference compounds and inhibitors to titrate specific binding to receptors and transporters. Most enzyme assays (CYPs, kinases, phosphatases, proteases, HDACs) used recombinant protein and specific substrates (fluorescence mostly, some colorimetric and radioactive) and inhibitors, followed by a biochemical separation of substrate and product. All assays for the biochemical HTS were initially run in duplicate at a single concentration (10 uM for CYP450 assays and 25 uM for all others). […] Each assay was run with positive and negative controls, and concurrent controls on every plate. The follow-up (secondary) screen tested active chemical-pairs in concentration series, as well as a few additional assays not tested in the primary screen, some selected negative inactives, and several cases re-run in the concentration series for confirmatory purposes.
For O=C(O)c1cc(N=Nc2ccc(S(=O)(=O)Nc3ccccn3)cc2)ccc1O, the outcome was “inactive”.
In the case of C=CCCCCCCCCC(=O)O, the outcome was “inactive”.
For CN(C)c1ccc(Cc2ccc(N(C)C)cc2)cc1, the outcome was “inactive”.
For CC(=O)OCCC(C)C, the outcome was “inactive”.
In the case of COC(=O)c1ccccc1O, the outcome was “inactive”.
For NC(=O)NO, the outcome was “inactive”.
CC1(C)C(=O)N(Br)C(=O)N1Br was tested, and the outcome was “inactive”.
Nc1cccc(N)c1 was tested, and the outcome was “inactive”.
For Cc1ccc(N)cc1O, the outcome was “inactive”.
In the case of COc1cccc(-c2ccc(/C=C\CN3CCCCCC3)cc2Cl)c1, the outcome was “inactive”.
